In PubChem BioAssay (NCI):
This is part of a sample that, as a whole, favours compounds with a hit. Of some 79,000 tested, about 15% had one in any assay. Active and inactive are the calls of the source. No stated cut-off is given here; in the data, active means growth inhibition above about 70%; inactive means the rest.

Legend:
[1] = NCI Yeast Anticancer Drug Screen. Data for the rad52 strain (AID 147);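 further: 0% = growth of vehicle-treated control cultures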; details: S. cerevisiae rad52 mutant growth inhibition, hits give high values
Procedure, shortened: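 Compounds are applied to a genetically defined yeast strain lacking normal DNA damage repair, and inhibition of growth is expressed relative to cultures given vehicle only.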

[2] = NCI Yeast Anticancer Drug Screen. Data for the rad50EPP+ strain (AID 151);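 further: 0% = growth of vehicle-treated control cultures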; details: S. cerevisiae rad50 mutant strain, hits give high values
Procedure, shortened: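 Compounds were applied to the rad50EPP+ yeast strain, which bears a defined DNA repair alteration, and growth inhibition was determined relative to vehicle-treated cultures.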

[3] = NCI Yeast Anticancer Drug Screen. Data for the mgt1 strain (AID 153); details: S. cerevisiae mgt1 mutant growth inhibition, hits give high values
Procedure, shortened: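 Strain: mgt1 yeast, one of a set carrying defined DNA damage repair or cell cycle control alterations. Compound-treated growth compared with vehicle.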

[4] = NCI Yeast Anticancer Drug Screen. Data for the rad50 strain (AID 155);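 further: 0% = growth of vehicle-only cultures of the same strain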; details: S. cerevisiae rad50 strain growth inhibition, hits give high values
Procedure, shortened: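 Yeast carrying a defined DNA repair defect were exposed to test compounds, and growth was compared with vehicle-treated controls to give percent inhibition.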

[5] = NCI Yeast Anticancer Drug Screen. Data for the mec2-1 strain (AID 157); details: S. cerevisiae mec2-1 strain, hits give high values
Procedure, shortened: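 Strain: mec2-1 (DNA repair/cell cycle alteration). Compound exposure, then growth measured; inhibition expressed relative to vehicle.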

[6] = NCI Yeast Anticancer Drug Screen. Data for the rad14 strain (AID 159);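 further: 0% = growth of vehicle-treated control cultures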; details: S. cerevisiae rad14 strain growth inhibition, hits give high values
Procedure, shortened: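 Yeast cells carrying a defined DNA-repair defect were exposed to compounds, and growth inhibition was calculated relative to vehicle-treated control cultures.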

[7] = NCI Yeast Anticancer Drug Screen. Data for the sgs1 mgt1 strain (AID 161);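 further: 0% = growth of cultures given vehicle only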; details: S. cerevisiae sgs1 mgt1 strain, hits give high values
Procedure, shortened: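 Read-out: growth inhibition vs vehicle controls. Cells: mutant yeast strain deficient in DNA damage repair.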

[8] = NCI Yeast Anticancer Drug Screen. Data for the CLN2oe strain (AID 163);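 further: 0% = growth of vehicle-only control cultures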; details: S. cerevisiae CLN2oe strain, hits give high values
Procedure, shortened: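 Growth of a genetically modified yeast strain is measured after compound exposure and compared with cultures given vehicle alone.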

[9] = NCI Yeast Anticancer Drug Screen. Data for the cln2 rad14 strain (AID 165);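 further: 0% = growth equal to vehicle treated cultures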; details: S. cerevisiae cln2 rad14 strain, hits give high values
Procedure, shortened: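 Compounds are applied to the cln2 rad14 yeast strain, and growth is then compared with that of vehicle-treated cultures to give inhibition.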

[10] = NCI Yeast Anticancer Drug Screen. Data for the bub3 strain (AID 167); details: S. cerevisiae bub3 mutant strain, hits give high values
Procedure, shortened: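 Compounds were applied to a genetically altered yeast strain carrying a cell-cycle control defect. Growth inhibition was scored against vehicle-treated controls.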

[11] = NCI Yeast Anticancer Drug Screen. Data for the mlh1 strain (AID 171);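 further: 0% = growth of vehicle-treated control cultures of the same strain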; details: S. cerevisiae mlh1 strain growth inhibition, hits give high values
Procedure, shortened: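 Growth of the mutant yeast strain after compound exposure, expressed as inhibition relative to vehicle-only controls.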

[12] = NCI Yeast Anticancer Drug Screen. Data for the sgs1 strain (AID 173);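 further: 0% = growth of vehicle-only control cultures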; details: S. cerevisiae sgs1 mutant, hits give high values
Procedure, shortened: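 Growth of a yeast strain bearing a defined genetic alteration is measured after compound treatment. Inhibition is expressed relative to vehicle-only controls.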

[13] = NCI Yeast Anticancer Drug Screen. Data for the mlh1 rad18 strain (AID 175); details: S. cerevisiae mlh1 rad18 strain growth inhibition, hits give high values
Procedure, shortened: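 Read-out is yeast growth inhibition, calculated against vehicle-only controls. The compound was applied to a strain engineered with DNA damage repair alterations.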

[14] = NCI Yeast Anticancer Drug Screen. Data for the wt2 strain (AID 169);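 further: 0% = growth of vehicle-treated yeast cultures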; details: S. cerevisiae wt2 strain growth inhibition, hits give high values
Procedure, shortened: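 This strain belongs to a panel of yeast strains with defined genetic alterations in DNA damage repair or cell cycle control. Compounds are applied, and growth inhibition is measured against vehicle-treated cultures.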

[15] = NCI Yeast Anticancer Drug Screen. Data for the rad18 strain (AID 177); details: S. cerevisiae rad18 mutant growth inhibition, hits give high values
Procedure, shortened: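 Growth of the mutant yeast strain after compound exposure, normalised to vehicle-only cultures.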

[16] = at 5.0 µM (retest, dose inferred, filed as 0.5)
[17] = at 50.0 µM (retest, dose inferred, filed as 5.0)

Measured: growth inhibition

Cc1nc(Nc2ccccc2[N+](=O)[O-])sc1C(=O)CC(=O)C(=O)Nc1c(C(C)C)cccc1C(C)C
inactive: [1]; at 1.2 µM -2% | [1]; at 3.7 µM -2% | [1]; at 11.0 µM -1% | [1]; at 33.0 µM -5% | [1]; at 100.0 µM 1% | [2]; at 1.2 µM 5% | [2]; at 3.7 µM 17% | [2]; at 11.0 µM 37% | [2]; at 33.0 µM 50% | [2]; at 100.0 µM 59% | [3]; at 1.2 µM -1% | [3]; at 3.7 µM 0% | [3]; at 11.0 µM 0% | [3]; at 33.0 µM -11% | [3]; at 100.0 µM -1% | [4]; at 1.2 µM -5% | [4]; at 3.7 µM -16% | [4]; [16] 10% | [4]; at 11.0 µM -17% | [4]; at 33.0 µM 2% | [4]; [17] 1% | [4]; at 50.0 µM -1.6% | [4]; at 100.0 µM 3% | [5]; at 1.2 µM 2% | [5]; at 3.7 µM 4% | [5]; [16] 3% | [5]; at 11.0 µM 3% | [5]; at 33.0 µM 6% | [5]; [17] 8% | [5]; at 50.0 µM 17.9% | [5]; at 100.0 µM 6% | [6]; at 1.2 µM 0% | [6]; at 3.7 µM -2% | [6]; at 11.0 µM 1% | [6]; at 33.0 µM 0% | [6]; at 100.0 µM 3% | [7]; [16] 7% | [7]; [17] 11% | [7]; at 50.0 µM 34% | [8]; at 1.2 µM 3% | [8]; at 3.7 µM 1% | [8]; at 11.0 µM 4% | [8]; at 33.0 µM 11% | [8]; at 100.0 µM 12% | [9]; [16] 35% | [9]; [17] 12% | [9]; at 50.0 µM 47.1% | [10]; at 1.2 µM 3% | [10]; at 3.7 µM 5% | [10]; [16] -3% | [10]; at 11.0 µM 7% | [10]; at 33.0 µM 12% | [10]; [17] 33% | [10]; at 50.0 µM 41.2% | [10]; at 100.0 µM 12% | [11]; at 1.2 µM 2% | [11]; at 3.7 µM 3% | [11]; at 11.0 µM 5% | [11]; at 33.0 µM 5% | [11]; at 100.0 µM 5% | [12]; at 1.2 µM 2% | [12]; at 3.7 µM 4% | [12]; at 11.0 µM 2% | [12]; at 33.0 µM 7% | [12]; at 100.0 µM 6% | [13]; [16] 4% | [13]; [17] 14% | [13]; at 50.0 µM -5.1%

Cc1cc(NCCCCCCCCNc2cc(C)nc3cc(N)ccc23)c2ccc(N)cc2n1
inactive: [1]; at 1.2 µM -41% | [1]; at 3.7 µM -45% | [2]; at 1.2 µM -47% | [2]; at 3.7 µM -30% | [2]; at 11.0 µM 50% | [3]; at 1.2 µM -72% | [3]; at 3.7 µM -79% | [4]; at 1.2 µM -39% | [4]; at 3.7 µM -32% | [4]; [16] 15% | [5]; at 1.2 µM -70% | [5]; at 3.7 µM -55% | [5]; [16] 12% | [6]; at 1.2 µM -40% | [6]; at 3.7 µM -35% | [7]; [16] 8% | [8]; at 1.2 µM -18% | [8]; at 3.7 µM -20% | [8]; at 11.0 µM 39% | [9]; [16] 18% | [10]; at 1.2 µM -64% | [10]; at 3.7 µM -45% | [10]; [16] 39% | [14]; at 1.2 µM -39% | [14]; at 3.7 µM -36% | [14]; at 11.0 µM 55% | [11]; at 1.2 µM -88% | [11]; at 3.7 µM -63% | [12]; at 1.2 µM -64% | [12]; at 3.7 µM -72% | [12]; at 11.0 µM 65% | [13]; [16] 7% | [15]; at 1.2 µM -45% | [15]; at 3.7 µM -65% | [15]; at 11.0 µM 66%
active: [1]; at 11.0 µM 75% | [1]; at 33.0 µM 98% | [1]; at 100.0 µM 95% | [2]; at 33.0 µM 95% | [2]; at 100.0 µM 95% | [3]; at 11.0 µM 80% | [3]; at 33.0 µM 98% | [3]; at 100.0 µM 95% | [4]; at 11.0 µM 92% | [4]; at 33.0 µM 97% | [4]; [17] 98% | [4]; at 50.0 µM 90.2% | [4]; at 100.0 µM 96% | [5]; at 11.0 µM 91% | [5]; at 33.0 µM 98% | [5]; [17] 98% | [5]; at 50.0 µM 91.4% | [5]; at 100.0 µM 96% | [6]; at 11.0 µM 87% | [6]; at 33.0 µM 97% | [6]; at 100.0 µM 96% | [7]; [17] 99% | [7]; at 50.0 µM 92.1% | [8]; at 33.0 µM 97% | [8]; at 100.0 µM 94% | [9]; [17] 98% | [9]; at 50.0 µM 88% | [10]; at 11.0 µM 90% | [10]; at 33.0 µM 97% | [10]; [17] 99% | [10]; at 50.0 µM 91.5% | [10]; at 100.0 µM 93% | [14]; at 33.0 µM 97% | [14]; at 100.0 µM 95% | [11]; at 11.0 µM 92% | [11]; at 33.0 µM 97% | [11]; at 100.0 µM 94% | [12]; at 33.0 µM 95% | [12]; at 100.0 µM 94% | [13]; [17] 98% | [13]; at 50.0 µM 89.2% | [15]; at 33.0 µM 97% | [15]; at 100.0 µM 93%

Cc1cc(C(C)(C)CC(C)(C)C)ccc1O
active: [1]; at 33.0 µM 98% | [1]; at 100.0 µM 98% | [2]; at 100.0 µM 99% | [3]; at 33.0 µM 98% | [3]; at 100.0 µM 99% | [4]; at 33.0 µM 98% | [4]; [17] 79% | [4]; at 50.0 µM 92.3% | [4]; at 100.0 µM 99% | [5]; at 33.0 µM 99% | [5]; [17] 70% | [5]; at 50.0 µM 91.8% | [5]; at 100.0 µM 99% | [6]; at 33.0 µM 99% | [6]; at 100.0 µM 99% | [7]; [17] 99% | [7]; at 50.0 µM 93.7% | [8]; at 33.0 µM 98% | [8]; at 100.0 µM 99% | [10]; at 33.0 µM 98% | [10]; [17] 99% | [10]; at 50.0 µM 92.4% | [10]; at 100.0 µM 99% | [14]; at 33.0 µM 99% | [14]; at 100.0 µM 99% | [11]; at 33.0 µM 95% | [11]; at 100.0 µM 99% | [12]; at 33.0 µM 99% | [12]; at 100.0 µM 99% | [13]; [17] 73% | [13]; at 50.0 µM 92.9%
inactive: [1]; at 1.2 µM -22% | [1]; at 3.7 µM -45% | [1]; at 11.0 µM 15% | [2]; at 1.2 µM -16% | [2]; at 3.7 µM -16% | [2]; at 11.0 µM 1% | [2]; at 33.0 µM 60% | [3]; at 1.2 µM -52% | [3]; at 3.7 µM -66% | [3]; at 11.0 µM -37% | [4]; at 1.2 µM 12% | [4]; at 3.7 µM 11% | [4]; [16] 25% | [4]; at 11.0 µM 38% | [5]; at 1.2 µM -41% | [5]; at 3.7 µM -58% | [5]; [16] 28% | [5]; at 11.0 µM 3% | [6]; at 1.2 µM -3% | [6]; at 3.7 µM -30% | [6]; at 11.0 µM 16% | [7]; [16] -14% | [8]; at 1.2 µM -31% | [8]; at 3.7 µM -28% | [8]; at 11.0 µM -17% | [10]; at 1.2 µM -9% | [10]; at 3.7 µM -49% | [10]; [16] 6% | [10]; at 11.0 µM 32% | [14]; at 1.2 µM -20% | [14]; at 3.7 µM -34% | [14]; at 11.0 µM -10% | [11]; at 1.2 µM -16% | [11]; at 3.7 µM -53% | [11]; at 11.0 µM -16% | [12]; at 1.2 µM -17% | [12]; at 3.7 µM -38% | [12]; at 11.0 µM 14% | [13]; [16] 26%
